The full data set covers some 7,900 targets. This sample favours those with a hit. About 0.6% of all pairs of compound and target were hits. Values without a mark were called inactive.
Key:
Experiment in all cases: log2 fold change, soluble protein after heating vs DMSO (PISA); higher = thermal stabilisation; K562 cells, 10 uM, 30 min; active = over 0.2 and 3.5 SD of the protein, either way, in both replicates (recomputed)
[1] = compound: COC1=CC=C(C=C1)CN2C=CC3=C2C=C(C=C3)C(=O)NO
Procedure, shortened: (§1)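 Aliquots of K562 cells (2×10^6 cells/mL) treated with 10 μM compound for 30 min were heated for 3 min over 48°C-58°C. After pooling and extraction in PBS with 0.5% NP-40 at 4°C, soluble protein from a 21,000xg, 90 min spin was quantified by TMTpro 16plex LC-MS/MS with channel sums equalised. Thermal stability is expressed against control samples, from duplicates, as a log2 fold change.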

filanesib = compound: CON(C)C(=O)N1N=C(c2cc(F)ccc2F)S[C@@]1(CCCN)c1ccccc1 [filanesib]
Procedure, shortened: as §1

zotarolimus = compound: CO[C@H]1C[C@@H]2CC[C@@H](C)[C@@](O)(O2)C(=O)C(=O)N2CCCC[C@H]2C(=O)O[C@H]([C@H](C)C[C@@H]2CC[C@H](n3cnnn3)[C@H](OC)C2)CC(=O)[C@H](C)/C=C(\C)[C@@H](O)[C@@H](OC)C(=O)[C@H](C)C[C@H](C)/C=C/C=C/C=C/1C [zotarolimus]
Procedure, shortened: as §1

idasanutlin = compound: COc1cc(C(=O)O)ccc1NC(=O)[C@@H]1N[C@@H](CC(C)(C)C)[C@](C#N)(c2ccc(Cl)cc2F)[C@H]1c1cccc(Cl)c1F [idasanutlin]
Procedure, shortened: as §1

alisertib = compound: COc1cc(Nc2ncc3c(n2)-c2ccc(Cl)cc2C(c2c(F)cccc2OC)=NC3)ccc1C(=O)O [alisertib]
Procedure, shortened: as §1

[2] = compound: COc1cc2nc(-c3cc(F)ccc3O)nc(N[C@@H]3CNC[C@H]3C(C)(C)O)c2cc1OC
Procedure, shortened: as §1

gefitinib = compound: COc1cc2ncnc(Nc3ccc(F)c(Cl)c3)c2cc1OCCCN1CCOCC1 [gefitinib]
Procedure, shortened: as §1

[3] = compound: COc1cccc2cc(-c3nc([C@H]4CC[C@H](C(=O)O)CC4)n4ncnc(N)c34)[nH]c12
Procedure, shortened: as §1

lapatinib = compound: CS(=O)(=O)CCNCc1ccc(-c2ccc3ncnc(Nc4ccc(OCc5cccc(F)c5)c(Cl)c4)c3c2)o1 [lapatinib]
Procedure, shortened: as §1

pictilisib = compound: CS(=O)(=O)N1CCN(Cc2cc3nc(-c4cccc5[nH]ncc45)nc(N4CCOCC4)c3s2)CC1 [pictilisib]
Procedure, shortened: as §1

[4] = compound: CS(=O)(=O)c1ccc(-c2cnc(N)c(C(=O)Nc3ccccc3)n2)cc1
Procedure, shortened: as §1

crizotinib = compound: C[C@@H](Oc1cc(-c2cnn(C3CCNCC3)c2)cnc1N)c1c(Cl)ccc(F)c1Cl [crizotinib]
Procedure, shortened: as §1

[5] = compound: C[C@@H]1COCCN1C2=NC(=NC(=C2)C3(CC3)S(=O)(=O)C)C4=C5C=CNC5=CC=C4
Procedure, shortened: as §1

[6] = compound: C[C@H](C1=CC=C(C=C1)C(=O)NC2=C3C=CNC3=NC=C2)N
Procedure, shortened: as §1

duvelisib = compound: C[C@H](Nc1ncnc2nc[nH]c12)c1cc2cccc(Cl)c2c(=O)n1-c1ccccc1 [duvelisib]
Procedure, shortened: as §1

gandotinib = compound: Cc1cc(Nc2cc(CN3CCOCC3)c3nc(C)c(Cc4ccc(Cl)cc4F)n3n2)n[nH]1 [gandotinib]
Procedure, shortened: as §1

tozasertib = compound: Cc1cc(Nc2cc(N3CCN(C)CC3)nc(Sc3ccc(NC(=O)C4CC4)cc3)n2)n[nH]1 [tozasertib]
Procedure, shortened: as §1

[7] = compound: Cc1cc(SCc2sc(-c3ccc(C(F)(F)F)cc3)nc2C)ccc1OCC(=O)O
Procedure, shortened: as §1

doramapimod = compound: Cc1ccc(-n2nc(C(C)(C)C)cc2NC(=O)Nc2ccc(OCCN3CCOCC3)c3ccccc23)cc1 [doramapimod]
Procedure, shortened: as §1

ispinesib = compound: Cc1ccc(C(=O)N(CCCN)[C@@H](c2nc3cc(Cl)ccc3c(=O)n2Cc2ccccc2)C(C)C)cc1 [ispinesib]
Procedure, shortened: as §1

UniProt O14730, sequence (O14730 whole entry, looked up): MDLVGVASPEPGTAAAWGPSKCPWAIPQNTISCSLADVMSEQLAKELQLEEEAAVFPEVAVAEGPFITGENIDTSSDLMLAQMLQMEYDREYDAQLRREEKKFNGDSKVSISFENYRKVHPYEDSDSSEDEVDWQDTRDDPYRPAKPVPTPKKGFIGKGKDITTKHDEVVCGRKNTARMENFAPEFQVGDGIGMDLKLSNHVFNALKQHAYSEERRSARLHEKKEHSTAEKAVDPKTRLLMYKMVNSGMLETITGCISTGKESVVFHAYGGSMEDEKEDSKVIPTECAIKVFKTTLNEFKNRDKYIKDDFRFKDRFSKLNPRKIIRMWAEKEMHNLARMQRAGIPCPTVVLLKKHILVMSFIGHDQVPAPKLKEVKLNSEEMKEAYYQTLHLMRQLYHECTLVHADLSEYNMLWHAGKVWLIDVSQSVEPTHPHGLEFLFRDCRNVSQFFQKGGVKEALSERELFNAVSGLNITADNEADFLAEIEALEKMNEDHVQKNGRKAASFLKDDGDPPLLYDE
UniProt O00560, sequence (O00560 whole entry, looked up): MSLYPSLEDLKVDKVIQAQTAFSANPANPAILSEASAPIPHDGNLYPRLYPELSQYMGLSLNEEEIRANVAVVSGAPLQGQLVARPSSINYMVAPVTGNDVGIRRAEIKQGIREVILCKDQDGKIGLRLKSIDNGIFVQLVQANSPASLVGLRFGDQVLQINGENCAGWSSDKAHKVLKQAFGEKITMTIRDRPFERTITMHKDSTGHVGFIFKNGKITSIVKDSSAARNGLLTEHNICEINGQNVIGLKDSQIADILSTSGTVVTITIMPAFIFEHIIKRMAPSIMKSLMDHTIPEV
UniProt Q8N0T1, sequence (Q8N0T1 whole entry, looked up): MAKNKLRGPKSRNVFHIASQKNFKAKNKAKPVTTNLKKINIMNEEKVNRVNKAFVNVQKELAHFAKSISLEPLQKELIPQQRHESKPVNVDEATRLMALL
UniProt Q8TBN0, sequence (Q8TBN0 whole entry, looked up): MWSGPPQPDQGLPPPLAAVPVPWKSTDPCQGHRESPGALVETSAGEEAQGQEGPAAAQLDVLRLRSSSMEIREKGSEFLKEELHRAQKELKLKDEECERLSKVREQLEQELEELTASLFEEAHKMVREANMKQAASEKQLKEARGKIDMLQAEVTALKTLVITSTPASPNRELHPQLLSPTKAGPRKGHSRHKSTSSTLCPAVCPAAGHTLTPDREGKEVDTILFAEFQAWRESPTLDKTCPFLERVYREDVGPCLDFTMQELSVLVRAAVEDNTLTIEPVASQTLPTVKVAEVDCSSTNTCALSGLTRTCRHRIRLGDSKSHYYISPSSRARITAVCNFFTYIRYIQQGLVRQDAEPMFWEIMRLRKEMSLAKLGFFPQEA
UniProt Q5JTH9, sequence (Q5JTH9 whole entry, looked up): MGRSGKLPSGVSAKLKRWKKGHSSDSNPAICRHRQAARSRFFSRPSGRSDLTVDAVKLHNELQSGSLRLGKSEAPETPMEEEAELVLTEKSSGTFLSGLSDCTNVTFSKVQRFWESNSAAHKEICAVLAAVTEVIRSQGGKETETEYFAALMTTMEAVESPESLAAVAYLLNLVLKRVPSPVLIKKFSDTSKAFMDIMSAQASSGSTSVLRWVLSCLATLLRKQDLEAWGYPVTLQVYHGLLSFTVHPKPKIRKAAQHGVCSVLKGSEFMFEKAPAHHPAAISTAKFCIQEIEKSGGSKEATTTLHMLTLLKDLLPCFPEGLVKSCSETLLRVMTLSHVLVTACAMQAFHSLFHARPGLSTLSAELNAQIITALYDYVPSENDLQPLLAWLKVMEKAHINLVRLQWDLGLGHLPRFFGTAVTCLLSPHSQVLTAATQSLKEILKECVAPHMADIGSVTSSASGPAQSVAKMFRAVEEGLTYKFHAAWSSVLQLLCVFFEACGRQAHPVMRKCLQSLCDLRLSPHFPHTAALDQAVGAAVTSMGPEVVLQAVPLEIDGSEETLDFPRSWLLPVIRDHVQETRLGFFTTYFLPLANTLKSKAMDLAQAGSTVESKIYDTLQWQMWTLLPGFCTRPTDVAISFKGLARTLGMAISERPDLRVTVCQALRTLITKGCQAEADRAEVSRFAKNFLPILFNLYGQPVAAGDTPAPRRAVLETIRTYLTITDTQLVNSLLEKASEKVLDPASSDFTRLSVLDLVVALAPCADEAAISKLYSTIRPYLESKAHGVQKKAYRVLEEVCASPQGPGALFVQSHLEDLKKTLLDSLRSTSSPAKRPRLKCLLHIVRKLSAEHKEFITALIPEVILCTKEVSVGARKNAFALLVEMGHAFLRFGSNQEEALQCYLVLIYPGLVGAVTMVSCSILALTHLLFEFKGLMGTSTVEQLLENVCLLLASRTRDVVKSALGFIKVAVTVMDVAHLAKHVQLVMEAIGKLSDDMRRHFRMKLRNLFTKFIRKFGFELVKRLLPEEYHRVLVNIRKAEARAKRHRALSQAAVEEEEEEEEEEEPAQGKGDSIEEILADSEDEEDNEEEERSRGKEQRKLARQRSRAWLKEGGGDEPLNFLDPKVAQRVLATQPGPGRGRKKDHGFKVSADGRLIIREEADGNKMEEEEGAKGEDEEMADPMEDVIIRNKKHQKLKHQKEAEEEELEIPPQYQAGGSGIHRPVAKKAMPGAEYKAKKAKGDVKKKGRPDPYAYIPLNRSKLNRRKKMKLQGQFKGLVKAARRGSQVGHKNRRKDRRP
UniProt Q9BY42, sequence (Q9BY42 whole entry, looked up): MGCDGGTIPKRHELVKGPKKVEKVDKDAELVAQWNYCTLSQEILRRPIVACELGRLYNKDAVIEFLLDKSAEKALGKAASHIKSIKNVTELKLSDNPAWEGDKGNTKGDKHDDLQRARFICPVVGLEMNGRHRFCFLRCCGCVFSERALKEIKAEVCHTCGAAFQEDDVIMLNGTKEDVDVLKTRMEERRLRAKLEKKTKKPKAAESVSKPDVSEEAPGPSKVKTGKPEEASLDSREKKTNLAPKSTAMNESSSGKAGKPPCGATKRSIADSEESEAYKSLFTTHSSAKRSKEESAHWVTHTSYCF
UniProt Q9NTJ5, sequence (Q9NTJ5 whole entry, looked up): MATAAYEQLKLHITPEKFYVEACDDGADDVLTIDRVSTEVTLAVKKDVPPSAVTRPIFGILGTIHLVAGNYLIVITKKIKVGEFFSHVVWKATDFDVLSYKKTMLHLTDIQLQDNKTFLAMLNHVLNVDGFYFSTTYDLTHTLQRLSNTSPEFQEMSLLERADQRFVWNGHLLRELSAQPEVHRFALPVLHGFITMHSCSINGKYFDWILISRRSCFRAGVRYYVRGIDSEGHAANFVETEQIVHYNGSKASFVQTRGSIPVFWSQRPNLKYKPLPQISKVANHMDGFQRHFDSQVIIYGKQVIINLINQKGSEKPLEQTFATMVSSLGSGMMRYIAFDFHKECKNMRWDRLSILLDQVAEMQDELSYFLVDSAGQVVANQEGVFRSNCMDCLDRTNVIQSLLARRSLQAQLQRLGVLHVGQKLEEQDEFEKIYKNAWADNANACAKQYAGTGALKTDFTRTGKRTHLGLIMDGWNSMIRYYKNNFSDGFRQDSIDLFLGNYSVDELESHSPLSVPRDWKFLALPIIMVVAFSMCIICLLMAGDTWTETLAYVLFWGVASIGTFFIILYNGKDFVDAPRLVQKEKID
UniProt Q9BXP2, sequence (Q9BXP2 whole entry, looked up): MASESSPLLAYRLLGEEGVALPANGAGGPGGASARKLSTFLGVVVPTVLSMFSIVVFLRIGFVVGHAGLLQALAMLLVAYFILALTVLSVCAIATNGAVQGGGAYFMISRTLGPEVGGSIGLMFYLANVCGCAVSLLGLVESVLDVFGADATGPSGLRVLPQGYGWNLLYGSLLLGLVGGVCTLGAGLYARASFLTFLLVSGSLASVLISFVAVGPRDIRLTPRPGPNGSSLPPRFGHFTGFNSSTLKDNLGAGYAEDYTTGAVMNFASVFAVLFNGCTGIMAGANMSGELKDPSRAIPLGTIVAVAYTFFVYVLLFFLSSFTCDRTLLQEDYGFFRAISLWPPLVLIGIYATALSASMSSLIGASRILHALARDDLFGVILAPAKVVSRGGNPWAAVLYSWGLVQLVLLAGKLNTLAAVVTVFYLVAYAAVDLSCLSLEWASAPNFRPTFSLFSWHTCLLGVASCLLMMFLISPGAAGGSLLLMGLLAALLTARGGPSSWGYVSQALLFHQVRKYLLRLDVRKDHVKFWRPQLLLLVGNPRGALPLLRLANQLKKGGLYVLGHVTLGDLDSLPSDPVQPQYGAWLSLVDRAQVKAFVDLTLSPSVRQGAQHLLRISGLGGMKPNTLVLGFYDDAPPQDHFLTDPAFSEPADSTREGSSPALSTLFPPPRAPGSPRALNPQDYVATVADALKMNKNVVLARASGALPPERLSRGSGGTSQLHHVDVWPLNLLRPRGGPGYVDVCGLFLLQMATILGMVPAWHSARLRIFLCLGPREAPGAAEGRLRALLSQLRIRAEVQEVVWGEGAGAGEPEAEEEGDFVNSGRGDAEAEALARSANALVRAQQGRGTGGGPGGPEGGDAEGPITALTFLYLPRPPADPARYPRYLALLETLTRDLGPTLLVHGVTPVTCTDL
UniProt Q9BUV8, sequence (Q9BUV8 whole entry, looked up): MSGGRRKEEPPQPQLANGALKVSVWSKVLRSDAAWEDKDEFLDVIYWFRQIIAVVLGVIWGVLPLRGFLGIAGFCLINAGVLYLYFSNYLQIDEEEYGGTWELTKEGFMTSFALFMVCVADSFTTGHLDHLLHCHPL
UniProt Q8N5L8, sequence (Q8N5L8 whole entry, looked up): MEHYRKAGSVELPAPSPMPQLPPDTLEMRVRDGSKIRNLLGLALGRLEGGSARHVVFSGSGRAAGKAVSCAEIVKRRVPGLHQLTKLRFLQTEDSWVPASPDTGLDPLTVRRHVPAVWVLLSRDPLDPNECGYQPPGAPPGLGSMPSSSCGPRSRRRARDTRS

Target | log2 fold change [1] | log2 fold change (filanesib) | log2 fold change (zotarolimus) | log2 fold change (idasanutlin) | log2 fold change (alisertib) | log2 fold change [2] | log2 fold change (gefitinib) | log2 fold change [3] | log2 fold change (lapatinib) | log2 fold change (pictilisib) | log2 fold change [4] | log2 fold change (crizotinib) | log2 fold change [5] | log2 fold change [6] | log2 fold change (duvelisib) | log2 fold change (gandotinib) | log2 fold change (tozasertib) | log2 fold change [7] | log2 fold change (doramapimod) | log2 fold change (ispinesib)
RAB3IL1 (UniProt Q8TBN0) | -0.006 | -0.003 | -0.023 | 0 | -0.115 | 0.07 | 0.033 | 0.038 | 0.001 | -0.019 | 0.009 | 0.086 | 0.071 | 0.031 | 0.026 | 0.012 | 0 | -0.009 | -0.021 | 0.04
SLC19A1 (UniProt P41440) | 0.047 | -0.164 | -0.106 | 0.023 | -0.034 | 0.003 | 0 | 0.086 | -0.066 | -0.026 | -0.097 | 0.086 | 0.041 | -0.088 | 0.135 | -0.107 | -0.04 | 0.012 | -0.037 | 0.083
RPRD1B (UniProt Q9NQG5) | 0.014 | 0.022 | -0.018 | -0.031 | -0.011 | 0.106 | 0.037 | 0.061 | -0.004 | 0.019 | -0.104 | 0.072 | 0.062 | -0.042 | 0.078 | -0.227 | 0.023 | 0.062 | -0.044 | 0.039
RTF2 (UniProt Q9BY42) | -0.021 | 0.09 | 0.03 | 0.066 | 0.024 | 0.036 | 0.049 | 0 | 0.026 | -0.027 | -0.005 | 0.234 | -0.061 | -0.089 | 0.116 | 0.104 | 0.166 | -0.003 | -0.083 | 0.151
RAB5IF isoform 5 (UniProt Q9BUV8) | 0.429 (active) | -0.243 | -0.074 | -0.015 | -0.081 | -0.021 | 0.018 | 0.002 | 0.006 | 0.006 | -0.036 | -0.094 | 0.076 | -0.007 | 0.078 | 0.04 | -0.156 | -0.002 | 0.025 | 0.157
SACM1L (UniProt Q9NTJ5) | 0.044 | -0.081 | 0.029 | -0.027 | -0.05 | -0.039 | 0.086 | 0.023 | 0.028 | -0.038 | 0.026 | 0 | 0.062 | -0.094 | 0.031 | -0.065 | 0.058 | 0.005 | -0.055 | -0.096
RNF167 (UniProt Q9H6Y7) | -0.062 | -0.032 | -0.033 | 0.018 | -0.014 | -0.084 | -0.013 | 0.016 | 0.024 | -0.029 | 0.087 | -0.133 | -0.097 | 0.082 | -0.026 | -0.045 | 0.027 | 0.018 | -0.056 | -0.668 (active)
SDCBP (UniProt O00560) | -0.022 | -0.154 | 0.1 | 0.101 | -0.04 | -0.152 | -0.043 | -0.022 | 0.005 | -0.05 | -0.003 | -0.216 | 0.101 | -0.043 | -0.008 | 0.094 | 0.048 | 0.086 | -0.006 | -0.361 (active)
SLC12A9 (UniProt Q9BXP2) | -0.022 | -0.093 | 0.091 | 0.044 | -0.106 | 0.049 | -0.151 | 0.023 | 0.075 | -0.121 | -0.071 | -0.315 (active) | -0.022 | 0.016 | -0.038 | -0.16 | 0.001 | -0.074 | -0.012 | -0.713 (active)
RBIS (UniProt Q8N0T1) | -0.069 | 0.077 | -0.075 | 0.061 | -0.053 | -0.018 | -0.056 | -0.012 | 0.012 | -0.04 | -0.157 | -0.097 | -0.086 | 0.069 | -0.028 | 0.053 | -0.014 | -0.045 | 0.062 | 0.009
RIOK3 (UniProt O14730) | -0.039 | -0.049 | -0.019 | 0.052 | -0.029 | -0.009 | 0.007 | 0.01 | 0.003 | 0.095 | -0.004 | -0.031 | 0.029 | -0.026 | 0.034 | 0.086 | -0.033 | -0.011 | -0.019 | -0.004
RRP12 (UniProt Q5JTH9) | -0.03 | 0.288 | -0.046 | 0.032 | 0.204 | 0.222 | -0.104 | -0.222 | -0.128 | 0.032 | -0.056 | -0.074 | -0.242 | 0.811 (active) | -0.014 | 0.074 | -0.092 | 0.053 | 0.203 | -0.172
RPP25L (UniProt Q8N5L8) | 0.107 | 0.012 | -0.002 | 0.069 | -0.093 | -0.12 | 0.054 | -0.068 | 0.042 | -0.052 | -0.031 | 0.059 | -0.014 | 0.145 | 0.06 | 0.045 | -0.01 | -0.019 | -0.005 | -0.027

Reference: the supplement of paper PMC10849652
